Hits are enriched below; roughly 4.8% of the tested compounds scored in any of these assays.
hgDAF-12 ag: hgDAF-12 agonism, primary luciferase screen; HEK293 GAL4-hgDAF12 UAS-luciferase reporter, agonist luminescence; normalized to butyrate control; AID 687014; actives 1.8% (n = 370,000); activation, % at 6.8 µM;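 active means activation above a cutoff set at the mean of all screened compounds plus 3 SD, cut at about 10% in these data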;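 further: 0% = DMSO wells and 100% = sodium butyrate wells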
ssDAF12 agonist: activators of S. stercoralis DAF-12 nuclear receptor | actives 1% (n = 370,000) | activation, % at 6.8 µM | HEK293 ssDAF-12/GRIP1 lit1-tk-luc reporter, luminescence; % of 3 µM dafachronic acid response;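 active means activation above the mean over all tested compounds plus 3 SD, cut at about 0.9% in these data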;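 further: 0% = DMSO-only wells and 100% = 3 µM delta7-dafachronic acid wells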
SMARCA2 act: SMARCA2 function activation, primary screen; MG213 cells, MMTV-luciferase reporter, dexamethasone, overnight; activation, % at 9.1 µM; actives 1% (n = 370,000); in the data active means activation above about 7.8%;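 further: 0% = vehicle wells and 100% = reference activator wells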
DAX1 inh-1: inhibitors of human orphan nuclear receptor DAX1 (NR0B1); HEK293 Gal4-DAX1 luciferase reporter, luminescence; AID 504766; P51843; actives 0.99% (n = 340,000); inhibition, % at 6.75 µM;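 active means inhibition above the mean over all tested compounds plus 3 SD, cut at about 4.2% in these data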;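 further: 0% = DAX1-transfected cells with DMSO and 100% = empty-vector control cells with DMSO; inhibition shows as a rise in luminescence from relieved DAX1 repression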
Target sequence (P51843 207-470 limits assumed): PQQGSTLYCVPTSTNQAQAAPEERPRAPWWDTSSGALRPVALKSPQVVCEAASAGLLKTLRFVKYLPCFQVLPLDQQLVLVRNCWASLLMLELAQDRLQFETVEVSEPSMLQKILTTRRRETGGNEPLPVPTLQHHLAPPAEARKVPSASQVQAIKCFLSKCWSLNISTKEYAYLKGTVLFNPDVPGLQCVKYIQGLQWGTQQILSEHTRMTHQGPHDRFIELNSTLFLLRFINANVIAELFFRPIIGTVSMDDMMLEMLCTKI
DAX1 inh-2: inhibitors of DAX1 repression of SF-1 activated StAR promoter; HEK293T StAR-luciferase reporter, SF-1/DAX-1 repression relief; inhibition, % at 6.8 µM; actives 1.1% (n = 370,000); AID 652010;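 active means inhibition above the mean over all tested compounds plus 3 SD, cut at about 3.6% in these data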;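 further: 0% = DAX-1 cells with DMSO and 100% = cells lacking DAX-1 with DMSO; higher inhibition means more luminescence from relief of DAX-1 repression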
hcDAF-12 act: activators of H. contortus DAF-12 nuclear receptor; HEK293 hcDAF-12 lit1-tk-luc reporter, luminescence; 0% DMSO, 100% Δ7-dafachronic acid; actives 1.4% (n = 370,000); activation, % at 6.8 µM;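 active means activation above the mean of all tested compounds plus 3 SD, cut at about 5.5% in these data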;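 further: 100% = response to 3 µM Δ7-dafachronic acid high control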
* marks the source's active call; other numbers are inactive results; . = no result given.

SMILES	hgDAF-12 ag	ssDAF12 agonist	SMARCA2 act	DAX1 inh-1	DAX1 inh-2	hcDAF-12 act
CC(C)(C)c1ccc(C(=O)Nc2ccc(F)cc2)s1	10	0	5	3	2	6.3*
O=S(=O)(CCc1nc2ccccc2s1)c1ccc(Cl)cc1	0	-2	4	1	1	0
Cc1ccc(N2CC(C(=O)Nc3ccncc3)CC2=O)cc1 (configuration not stated)	-2	-1	-1	2	0	0
O=C(COC(=O)c1ccco1)Nc1nc2ccc([N+](=O)[O-])cc2s1	-1	-1	-2	-1	0	0
COC(=O)[C@]1(C#N)CC(=O)N(Cc2ccc(Cl)cc2)[C@@H]1c1ccccc1	-1	0	-3	.	-1	0
CC1(NC(=O)Nc2ccccc2)CCS(=O)(=O)C1 (configuration not stated)	-2	-1	-2	.	0	-1
Cc1cc2cc(CN(Cc3nnnn3C3CCCCC3)CC3CCCO3)c(=O)[nH]c2cc1C (configuration not stated)	-2	-1	0	0	0	0
CCN1CCN(c2ccc(S(=O)(=O)N3CCCCC3)cc2NC(=O)c2cccc(Cl)c2)CC1	-1	-1	-2	-1	-2	1
CC(=O)c1c(C)[nH]c(C(=O)N(CCc2ccccc2)Cc2ccccc2)c1C	-2	-1	-1	-1	0	5.9*
Cc1ccc(SCC(=O)Nc2nccs2)cc1	4	-1	7.8*	0	1	1
CCOc1cc(/C=C2/SC(=Nc3ccccc3)N(Cc3cccnc3)C2=O)ccc1OCC#N	0	-1	2	0	0	-2
CN(CCCNC(=O)c1cn(C)c2ccc(S(=O)(=O)N(C)C)cc2c1=O)c1ccccc1	1	0	1	5.3*	-2	-1
COc1cc(/C=N/n2cnnc2)ccc1OCCOc1ccccc1	0	-1	1	0	-1	-1
O=C(NCc1ccc(F)cc1)C(c1ccc(F)cc1)N(C(=O)c1csnn1)C1CC1 (configuration not stated)	1	-1	1	0	0	0
C=CCn1c(SCC(C)=O)nc2scc(-c3ccc(C)o3)c2c1=O	5	-1	5	4.7*	1	1
CC(=O)O[C@@H]1[C@H]2[C@@H](C[C@@H](C)[C@@H]3C=CC(=O)[C@@]13C)OC(=O)[C@@H]2C	2	-1	-1	0	0	-1
O=C(/C=C/Nc1ccccc1)c1ccccc1	11*	1	5	2	3.8*	6.5*
Oc1ccc(/C=N/Nc2ncnc3c2ncn3Cc2ccccc2)cc1O	1	1.3*	0	0	0	-2
c1ccc2nc(-c3ccc(N4CCOCC4)cc3)ccc2c1	9	0	2	-2	3.8*	6.3*
Cc1c(Cl)cccc1NC(=O)c1ccco1	0	-1	7	0	0	-1
N#Cc1ccc(-c2nc3ccc(Br)cn3c2Cc2ccsc2)cc1	5	-1	1	.	1	-1
COc1ccc2oc(=O)cc(CN3CCN(Cc4ccccc4)CC3)c2c1	-3	-1	-2	0	-1	-2
COc1ccccc1N1C(=O)C2CC(C)=C(C)CC2C1=O (configuration not stated)	1	0	1	0	2	2
O=C1C(Cl)=C(N2CCCCCC2)C(=O)N1c1ccc(Br)cc1	5	2.2*	1	0	0	1
Cc1ccc(SCC(=O)NNC(=O)c2cncc(Br)c2)cc1	-1	-1	1	5.9*	0	-1
Cc1cccc(-n2nc3c(c2NC(=O)CCCl)CSC3)c1	1	-1	-4	1	0	-2
O=C1NC[C@H](c2ccccc2)OC(=O)[C@@H](Cc2ccc(F)cc2)CC/C=C/C[C@@H]1CC(=O)N(CCO)Cc1ccccc1	-2	-1	-1	0	0	-2
CCN(C(=O)COC(=O)Cc1c[nH]c2ccccc12)C1CCS(=O)(=O)C1 (configuration not stated)	2	1.2*	-4	0	0	6.1*
Cc1nc(NCCCn2ccnc2)c2ccccc2n1	-1	-1	-3	0	0	-2
O=C(COC(=O)COc1ccc2ccccc2c1)NCC(F)(F)F	0	-1	-3	0	0	5.6*
